Read-out in test [1]: Human Leukocyte Antigen - DR isotype (HLADR), HLA-DRA (gene 3122)
As to the kind of experiment: BSK_3C_HLADR: BioMAP Diversity Plus: 3C Assay for Human Leukocyte Antigen - DR isotype (HLADR) Biomarker Activity (AID 2283019).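 For outcome: ELISA of cell-surface HLA-DR on HUVEC 24 h after dosing.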 Particulars: primary human endothelial cells (HUVEC); actives raise or lower the signal. The method in brief:
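ELISA readout of surface HLA-DR on human umbilical vein endothelium, taken 24 h after chemical treatment. Gain- and loss-of-signal were both fitted relative to DMSO.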

Test [2] can be described thus: BSK_3C_Vis: BioMAP Diversity Plus: 3C Assay for Morphology Visualization (AID 2283025).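 For AC50: light microscopy image of cell morphology used as background control.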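 Note: fitted both ways so gain or loss versus DMSO counts.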 As to conditions: primary human endothelial cells (HUVEC). The method in brief:
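Chemicals were added to primary human umbilical vein endothelium, cells were incubated 24 h, and morphology was then visualized by light microscopy. Gain or loss of signal was fitted bidirectionally relative to DMSO.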

Read-out in test [3]: Human Leukocyte Antigen - DR isotype (HLADR), HLA-DRA (gene 3122)
As to the kind of experiment: BSK_BE3C_HLADR: BioMAP Diversity Plus: BE3C Assay for Human Leukocyte Antigen - DR isotype (HLADR) Biomarker Activity (AID 2283032). Particulars: primary human bronchial epithelial cells; actives raise or lower the signal. Put shortly: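 ELISA read-out of HLA-DR on human lung bronchial epithelial primary cells, measured 24 h post-dosing. Both increases and decreases were scored relative to DMSO vehicle.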

Read-out in test [4]: Interleukin-8 (IL8), CXCL8 (gene 3576)
As to the kind of experiment: BSK_CASM3C_IL8: BioMAP Diversity Plus: CASM3C Assay for Interleukin-8 (IL8) Biomarker Activity (AID 2283042).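 Note: IL-8 protein level quantified by ELISA.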 Particulars: primary human coronary artery smooth muscle cells; actives raise or lower the signal.

Read-out in test [5]: Monokine induced gamma interferon (MIG), CXCL9 (gene 4283)
As to the kind of experiment: BSK_CASM3C_MIG: BioMAP Diversity Plus: CASM3C Assay for Monokine induced gamma interferon (MIG) Biomarker Activity (AID 2283048).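 Note: MIG protein level measured by ELISA.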 Particulars: primary human coronary artery smooth muscle cells; actives raise or lower the signal.

Read-out in test [6]: Urokinase-type plasminogen activator receptor (uPAR), PLAUR (gene 5329)
Description: BSK_CASM3C_uPAR: BioMAP Diversity Plus: CASM3C Assay for Urokinase-type plasminogen activator receptor (uPAR) Biomarker Activity (AID 2283054).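 Note: cell-surface uPAR protein level quantified by ELISA.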 Particulars: primary human coronary artery smooth muscle cells; actives raise or lower the signal.

Read-out in test [7]: Intercellular Adhesion Molecule 1 (ICAM1), ICAM1 (gene 3383)
As to the kind of experiment: BSK_KF3CT_ICAM1: BioMAP Diversity Plus: KF3CT Assay for Intercellular Adhesion Molecule 1 (ICAM1) Biomarker Activity (AID 2283067). As to conditions: primary human keratinocytes with fibroblasts; actives raise or lower the signal. The method in brief:
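ICAM-1 levels are measured by ELISA 24 h after dosing a primary human co-culture of keratinocytes and foreskin fibroblasts. Activity in either direction is fitted relative to DMSO vehicle.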

Read-out in test [8]: Macrophage colony-stimulating factor (MCSF), CSF1 (gene 1435)
As to the kind of experiment: BSK_LPS_MCSF: BioMAP Diversity Plus: LPS Assay for Macrophage colony-stimulating factor (MCSF) Biomarker Activity (AID 2283083). As to conditions: primary human HUVEC with PBMC; actives raise or lower the signal. The method in brief: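 ELISA readout of M-CSF after 24 h compound exposure in a human endothelial/PBMC co-culture. Activity, in either direction, is fitted relative to DMSO vehicle.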

Read-out in test [9]: Tissue Factor, F3 (gene 2152)
Description: BSK_LPS_TissueFactor: BioMAP Diversity Plus: LPS Assay for Tissue Factor Biomarker Activity (AID 2283084). Particulars: primary human HUVEC with PBMC; actives raise or lower the signal. The method in brief: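 ELISA signal for cell-surface Tissue Factor (CD142) was read 24 h after compound dosing of an LPS-stimulated human endothelial–PBMC primary co-culture. Gain or loss of signal was scored relative to DMSO.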

Read-out in test [10]: Vascular cell adhesion molecule 1 (VCAM1), VCAM1 (gene 7412)
As to the kind of experiment: BSK_LPS_VCAM1: BioMAP Diversity Plus: LPS Assay for Vascular cell adhesion molecule 1 (VCAM1) Biomarker Activity (AID 2283086). Particulars: primary human HUVEC with PBMC; actives raise or lower the signal. Put shortly:
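HUVEC + PBMC co-culture, LPS system; compound 24 h; VCAM-1 by ELISA; bidirectional fit vs DMSO control; parallel SRB (0.1%, TCA-fixed, 560 nm) for cytotoxicity.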

Read-out in test [11]: CD40, CD40 (gene 958)
Description: BSK_SAg_CD40: BioMAP Diversity Plus: SAg Assay for CD40 Biomarker Activity (AID 2283088). Particulars: primary human HUVEC with PBMC; actives raise or lower the signal. Put shortly:
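Compounds were dosed onto a human primary endothelial–PBMC co-culture, and after 24 h CD40 was quantified by ELISA using a fluorescence signal. Activity in either direction was fitted relative to DMSO.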

Read-out in test [12]: Monocyte Chemoattractant Protein-1 (MCP1), CCL2 (gene 6347)
Description: BSK_SAg_MCP1: BioMAP Diversity Plus: SAg Assay for Monocyte Chemoattractant Protein-1 (MCP1) Biomarker Activity (AID 2283090). Particulars: primary human HUVEC with PBMC; actives raise or lower the signal. Put shortly:
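MCP-1 levels in the endothelial–PBMC SAg co-culture were quantified by ELISA at 24 h post-dosing; both increases and decreases versus DMSO scored. Cytotoxicity monitored by SRB total protein in parallel cultures.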

Read-out in test [13]: Monokine induced gamma interferon (MIG), CXCL9 (gene 4283)
Description: BSK_SAg_MIG: BioMAP Diversity Plus: SAg Assay for Monokine induced gamma interferon (MIG) Biomarker Activity (AID 2283092). Particulars: primary human HUVEC with PBMC; actives raise or lower the signal. Put shortly: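 Endothelial cells and PBMC were co-cultured, exposed to test chemicals, and sampled 24 h later. MIG was measured by ELISA, and responses were fitted in both directions relative to DMSO.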

Read-out in test [14]: Interleukin-8 (IL8), CXCL8 (gene 3576)
Description: BSK_SAg_IL8: BioMAP Diversity Plus: SAg Assay for Interleukin-8 (IL8) Biomarker Activity (AID 2283094). Particulars: primary human HUVEC with PBMC; actives raise or lower the signal. The method in brief:
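ELISA read-out of IL-8 in a primary human vascular co-culture (umbilical vein endothelium plus PBMC), taken 24 h after compound addition. Values derive from bidirectional fits against DMSO negative controls.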

A short description of test [15]: BSK_SAg_Proliferation: Cell Proliferation Assessment in the BioMAP Diversity Plus: SAg Assay (AID 2283095).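 Note: relative cell number as total protein by SRB absorbance in sub-confluent culture.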 As to conditions: primary human HUVEC with PBMC. The method in brief:
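Cells (endothelium plus PBMC, human primary) were dosed with chemical, cultured 96 h, fixed in 10% TCA and stained with 0.1% SRB. Absorbance at 560 nm gave relative protein, fitted bidirectionally relative to DMSO.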

Test [16] is described as follows: BSK_BT_Bcell_Proliferation: Viability Assessment in the BioMAP Diversity Plus: BT Assay for B cell Proliferation (AID 2284227). Particulars: primary human B cells with PBMC. The method in brief:
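Read-out is absorbance at 560 nm from sulforhodamine B staining of total protein, reflecting relative cell numbers in a human B cell and PBMC co-culture after 72 h of chemical exposure. Values were referenced to DMSO.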

Read-out in test [17]: Interleukin 17A (IL17A), IL17A (gene 3605)
As to the kind of experiment: BSK_BT_xIL17A: BioMAP Diversity Plus: BT Assay for Interleukin 17A (IL17A) Biomarker Activity (AID 2284229). Particulars: primary human B cells with PBMC. The method in brief:
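Secreted IL-17A was the measured endpoint, read by Luminex xMAP multiplex in supernatants of a human B cell/PBMC co-culture harvested 24 h after chemical dosing. Signal increase relative to DMSO defined activity.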

Read-out in test [18]: Collagen III, COL3A1 (gene 1281)
As to the kind of experiment: BSK_MyoF_CollagenIII: BioMAP Diversity Plus: MyoF Assay for Collagen III Biomarker Activity (AID 2284239). As to conditions: primary human lung fibroblasts. Put shortly:
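ELISA read-out of collagen III from human lung fibroblasts after 24 h of chemical treatment. The DMSO control served as negative control and baseline, with values fitted in the positive direction.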

Read-out in test [19]: Interleukin 2 (IL2), IL2 (gene 3558)
Description: BSK_BT_xIL2: BioMAP Diversity Plus: BT Assay for Interleukin 2 (IL2) Biomarker Activity (AID 2284245). As to conditions: primary human B cells with PBMC. Put shortly:
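B cell + PBMC co-culture (human primary), compound added, 24 h incubation; secreted IL-2 measured multiplexed on Luminex xMAP; gain-of-signal fit vs DMSO.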

Read-out in test [20]: Matrix Metallopeptidase 1 (MMP1), MMP1 (gene 4312)
As to the kind of experiment: BSK_MyoF_MMP1: BioMAP Diversity Plus: MyoF Assay for Matrix Metallopeptidase 1 (MMP1) Biomarker Activity (AID 2284268). Particulars: primary human lung fibroblasts. Put shortly:
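Lung fibroblast cultures were dosed with test chemicals and, after 24 h, MMP1 levels were measured by ELISA; responses were referenced to DMSO and analysed for increases.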

Several values for one entry are separate records, joined by “and”; a condition that tells them apart may be missing. Equal entries are not always repeated. More than one record can exist for a structure, and the calls need not agree. Activity calls are given as the source filed them. Rule for the calls: active = hit-call score of the fitted dose curve at least 0.9, where 1 is the maximum; inactive = score below 0.9.

For `CNC(=O)Oc1cc(C)c(SC)c(C)c1`, the AC50 was 24.6 µM (active) in test [1]; 20 µM (active) in test [6]; 20 µM (active) in test [10]; 16.7 µM (active) in test [11]; 20.1 µM (active) in [16]; 11.5 µM (active) in [17]. In addition, the result in test [2], in test [3], in test [4], in [5], in test [7] and in test [8] was inactive. In addition, the result in [9], in test [12], in [13], in [14], in [15] and in [18] was inactive. For the same compound, the outcome in test [19] and in test [20] was inactive.

As to `CC1(C)[C@H](C(=O)O[C@H](C#N)c2cccc(Oc3ccccc3)c2)[C@@H]1C=C(Br)Br`, the result in test [1], in test [2], in [3], in test [4], in test [5] and in test [6] was inactive. Moreover, the outcome in test [7], in [8], in [9], in test [10], in test [11] and in [12] was inactive. The result in [13], in test [14], in [15], in test [16], in test [17] and in test [18] was inactive. Further, the result in [20] was inactive. In addition, the AC50 was 3.97 µM (active) in test [15]; 20 µM (active) in [16]; 20 µM (active) in test [17]; 29.1 µM (active) and 20 µM (active) in test [19].

For `CCC(C)c1cc([N+](=O)[O-])cc([N+](=O)[O-])c1OC(=O)C=C(C)C` (configuration not stated), the AC50 was 5.85 µM (active) in [1]; 14.5 µM (active) in test [2]; 11.8 µM (active) in [3]; 9.2 µM (active) in test [4]; 33 µM (active) in [5]; 25 µM (active) in test [7]. The AC50 in [8] is 13 µM (active); in test [9], 33.5 µM (active); in [10], 20 µM (active); in [11] it was 7.96 µM (active); in [12] it was 12.6 µM (active); in test [13], 35 µM (active). Besides, the AC50 in [15] is 8.87 µM (active); in test [16] it was 32.6 µM (active); in test [17] it was 14.4 µM (active); in [18], 5.36 µM (active); in test [19], 30.9 µM (active). Moreover, the result in test [14] and in test [20] was inactive.

For orientation: AC50 means the concentration giving half of the maximal activity seen.
